# From PubChem BioAssay (NCATS)
# Results filed as inconclusive are left out. Active and inactive are the calls of the source. The call rests on the fitted dose curve; in most records, active means well fitted inhibition curve with a large enough effect; inconclusive means small, poorly fitted or top-dose-only effect; inactive means no such curve, though single readings can be large or run the other way.
# Assay: BET inhibitor-based combinations targeting novel dependencies in MECOM-rearranged (r) AML: MV-4-11 cell line (AID 2202233); further: nearly all actives have a fitted effect of over 45% in size
# Conditions: MV-4-11 AML viability, CellTiter-Glo luminescence, 48 h; series mostly up to 46 µM
# From the text: Ecotropic viral insertion site 1 (EVI1) is located on chromosome 3q26.2 as part of the MECOM (MDS and EVI1 complex) locus. Under normal hematopoiesis, EVI1 is a regulator of hematopoietic stem cell maintenance and self-renewal and EVI1 levels decrease as the cells differentiate. In approximately 5-10% of de novo acute myeloid leukemia (AML) EVI1 is aberrantly expressed, including Chromosomal inv(3)(q21;q26.2) or t(3;3)(q21;q26.2) alterations (MECOM-r) that account for about 50% of AML with EVI1 overexpression 31. AMLs with high levels of EVI1 have a poor prognosis and an overall survival time averaging between 10-14 months. EVI1 overexpression confers resistance in leukemia cells, highlighting the need to develop new targeted therapies for EVI1 overexpressing AMLs. Here, we performed an unbiased chemical drug screening by evaluating the single agent activity of a collection of 2,480 oncology-focused, approved and investigational drugs (NCATS Mechanism Interrogation Plates, MIPE v5.0) against a panel of seven AML cell lines. These included four MECOM-r cell-lines (AML-191, AML-194, UCSD-AML1 and HNT-34) and three non-MECOM-r AMLs (MV4-11, OCI-AML3 and SET-2). Exploiting the mechanistic redundancy built in the library, we identified target-level sensitivities in MECOM-r AML cells and relative activity as compared to other AML subtypes.
# A collection of 2480 mechanistically annotated dugs (MIPE v5.0) was used to screen four 3q26.2 rearranged AML cell lines and three non-3q26.2 rearranged AML cell lines. This library purposely exploits redundancy by including multiple inhibitors of key onco-targets, while simultaneously encompassing mechanistic diversity, targeting more than 800 distinct mechanisms of action. Briefly, cells were seeded in 5 uL of growth media using a Multidrop Combi dispenser into 1536 well white polystyrene tissue culture treated plates (Corning) at a density of 500cells/well. For each cell-line, for each of the 2480 drugs in MIPE v5.0 library, an 11-point dose curve was generated via a 1536 pin-tool. Plates were incubated for 48 hr at standard incubator conditions, covered by a stainless steel gasketed lid to prevent evaporation. Cell viability was determined by luminescence based, Cell Titer Glo assay (Promega). In detail, 3 uL of Cell Titer Glo were added to each well and plates were incubated at room temperature for 15 min with a stainless-steel lid in place. Luminescence readings were taken using a Viewlux (PerkinElmer) with a 2 s exposure time per plate. Compound dose-response curves were normalized to DMSO and empty well controls on each plate. Quantitative drug activity data from dose-response curves was determined utilizing area Under the Curve (AUC) and Z-transformed AUC (Z-AUC, a mean-centering transformation applied to each individual cell-line screened).
# Potency means the concentration at half of the fitted maximal effect.
row,SMILES,Potency
1,C[C@@H]1C[C@@H]([C@H](O)CC2CC(=O)NC(=O)C2)C(=O)[C@@H](C)C1,0.525 µM (active)
2,CCN1C[C@]2(OC(=O)c3ccccc3NC(C)=O)CC[C@H](OC)[C@@]34[C@H]5CC6[C@@H](OC)C[C@](O)(C(C[C@@H]23)[C@@H]14)[C@@]5(O)[C@@H]6OC,inactive
3,Cc1ccccc1-n1c(Cn2ncc3c(N)ncnc32)nc2cccc(C)c2c1=O,8.33 µM (active)
4,COc1ccc2c(c[n+](C)c3c4cc5c(cc4ccc23)OCO5)c1OC,5.25 µM (active)
5,CO/C1=C/C(C)=C\[C@@H](C)[C@@H](O)[C@@H](C)C/C(C)=C\C=C/[C@H](OC)[C@@H]([C@@H](C)[C@@H](O)[C@H](C)[C@@]2(O)C[C@@H](O)[C@H](C)[C@@H](C(C)C)O2)OC1=O,0.0986 µM (active)
6,CC(=O)Nc1ccc(OC[C@](C)(O)C(=O)Nc2ccc([N+](=O)[O-])c(C(F)(F)F)c2)cc1,inactive
7,CC(C)(O)C(=O)Nc1ccc([N+](=O)[O-])c(C(F)(F)F)c1,16.6 µM (active)
8,c1ccc2c(CN3CCNCC3)cccc2c1,inactive
9,CCNC(=O)C[C@@H]1N=C(c2ccc(Cl)cc2)c2cc(OC)ccc2-n2c(C)nnc21,0.468 µM (active)
10,C[C@]12CC[C@@H]3[C@@H](CCC4=CC(=O)CC[C@@H]43)[C@@H]1CC[C@@H]2OC(=O)CCc1ccccc1,18.6 µM (active)
11,Cc1c(N)nc([C@H](CC(N)=O)NC[C@@H](N)C(N)=O)nc1C(=O)N[C@H](C(=O)N[C@@H](C)[C@H](O)[C@@H](C)C(=O)N[C@@H](C(=O)NCCc1nc(-c2nc(C(=O)NCCC[S+](C)C)cs2)cs1)[C@@H](C)O)C(O[C@H]1O[C@H](CO)[C@H](O)[C@@H](O)[C@H]1O[C@H]1O[C@H](CO)[C@@H](O)[C@H](OC(N)=O)[C@@H]1O)c1cnc[nH]1 (stereo not given in full),4.56 µM (active)
12,Cc1c(C(=O)Nc2cccc(C(F)(F)F)c2)cc(-c2ccccc2)n1CCCN1CCOCC1,20.9 µM (active)
13,C[C@H]1CCC/C=C/C2C[C@H](O)C[C@H]2[C@H](O)/C=C/C(=O)O1 (stereo not given in full),0.263 µM (active)
14,CN1C(=O)[C@@H](NC(=O)[C@H](CCC(F)(F)F)[C@H](CCC(F)(F)F)C(N)=O)N=C(c2ccccc2)c2ccccc21,inactive
15,C[C@]12Cc3cn[nH]c3C[C@@H]1CC[C@@H]1[C@@H]2CC[C@@]2(C)[C@H]1CC[C@]2(C)O,0.742 µM (active)
16,O=c1[nH]c2ccc(Cl)cc2c(N[C@@H]2CN3CCC2CC3)c1-c1nc2ccccc2[nH]1,0.0742 µM (active)
17,CC[C@@H](C(N)=O)N1CCCC1=O,inactive
18,O=P1(N(CCCl)CCCl)NCCCO1 (stereo not given),inactive
19,N#CC(O[C@@H]1O[C@H](CO[C@@H]2O[C@H](CO)[C@@H](O)[C@H](O)[C@H]2O)[C@@H](O)[C@H](O)[C@H]1O)c1ccccc1 (stereo not given in full),inactive
20,COC[C@H]1OC(=O)c2coc3c2[C@@]1(C)C1=C(C3=O)[C@@H]2CC[C@H](O)[C@@]2(C)C[C@H]1OC(C)=O,5.9 µM (active)

row,SMILES,Potency
1,Cc1sc2c(c1C)C(c1ccc(Cl)cc1)=N[C@@H](CC(N)=O)c1nnc(C)n1-2,0.0833 µM (active)
2,CC(C)C[C@H](CN)CC(=O)O,inactive
3,CN(C)CCN(C)CCc1ccc(Cl)c(Cl)c1,inactive
4,COc1cc([C@@H]2c3cc4c(cc3[C@@H](O)C3COC(=O)C32)OCO4)cc(OC)c1O (stereo not given in full),0.372 µM (active)
5,Cc1cccc(C)c1NC(=O)CN1CCCC1=O,inactive
6,CN(C)NC(=O)CCC(=O)O,inactive
7,C/C1=C/C[C@@H](/C(C)=C/c2csc(C)n2)OC(=O)C[C@H](O)C(C)(C)C(=O)[C@H](C)[C@@H](O)[C@@H](C)CCC1,0.148 µM (active)
8,C[C@@H]1O[C@@H](O[C@@H]2C=C3CC[C@@H]4[C@H](CC[C@]5(C)[C@@H](c6ccc(=O)oc6)CC[C@]45O)[C@@]3(C)CC2)[C@H](O)[C@H](O)[C@H]1O,0.0295 µM (active)
9,O=C(Nc1ccncc1)C(=O)c1cn(Cc2ccc(Cl)cc2)c2ccccc12,0.296 µM (active)
10,C=C1C[C@@H]2[C@H](CC[C@]3(C)C(=O)CC[C@@H]23)[C@@]2(C)C=CC(=O)C=C12,18.6 µM (active)
11,CC(C)[C@H]1C(=O)N[C@H](CO)Cc2c[nH]c3cccc(c23)N1C,1.15 µM (active)
12,O=C(O)CNC(=O)c1c(O)c2ccccc2n(Cc2ccccc2)c1=O,inactive
13,Cn1c(CCCCCCC(=O)NO)nc2cc(N(CCCl)CCCl)ccc21,1.48 µM (active)
14,C/C=C(/C)C(=O)O[C@H]1C(C)=C2[C@H]([C@@H]1OC(=O)CCCCCCC)[C@@](C)(OC(C)=O)C[C@H](OC(=O)CCC)[C@@]1(O)[C@H]2OC(=O)[C@@]1(C)O,0.166 µM (active)
15,C#CCN(C)[C@H](C)Cc1ccccc1,inactive
16,CC(C)CC(N(C)C)C1(c2ccc(Cl)cc2)CCC1 (stereo not given),inactive
17,CN1[C@H]2CC(O)C[C@H]1[C@H]1O[C@H]12 (stereo not given in full),inactive
18,O=C(O)CCCc1ccc(N(CCCl)CCCl)cc1,inactive
19,N=c1c2c(-c3ccccc3)c(-c3ccccc3)n(Cc3ccccc3)c2ncn1C1CCC(O)CC1 (stereo not given),0.742 µM (active)
20,Cc1cc(SCc2sc(-c3ccc(C(F)(F)F)c(F)c3)nc2C)ccc1OCC(=O)O,18.6 µM (active)
